From PubChem BioAssay come the findings set out here.

The structures appear in SMILES notation. Activity calls are given as the source filed them.

A short description of experiment [1]: small molecules captured by biotinylated probe aFSTL3 – biochemical, small-molecule microarray, fluorescence 635/667, stem cell growth factor project, primary screen (AID 1064).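 Also: measures binding of the biotinylated anti-FSTL3 antibody to printed compounds.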 The following applies: higher = more signal.
Experiment [2] is described as follows: binders from COS7 lysate, DM2A8 probe, primary screen, torsin A project, cell lysate, small-molecule microarray, fluorescence 635/667 (AID 1065). To be noted: higher = more signal, COS7 lysate expressing mutant human TOR1A.
The nature of experiment [3]: small molecules captured by biotinylated probe aFGF2 – biochemical, small-molecule microarray, fluorescence 635/667, stem cell growth factor project, primary screen (AID 1067).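 Also: measures binding of biotinylated aFGF2 protein to printed compounds on slides; z-score merges feature fluorescence and signal-to-noise across triplicate slides.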 To be noted: higher = more signal.
The nature of experiment [4]: small molecules captured by biotinylated probe aFGF10 – biochemical, small-molecule microarray, fluorescence 635/667, stem cell growth factor project, primary screen (AID 1071).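 Also: score merges 667 nm spot intensity and signal to noise from triplicate slides.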 To be noted: higher = more signal.
Experiment [5] has as its target Neurogenic locus notch homolog protein 2 (Homo sapiens) (UniProt Q04721). In words: small molecules binding Notch2 protein – biochemical, small-molecule microarray, 635 nm fluorescence, stem cell growth factors, primary screen (AID 1073). The following applies: higher = more signal.
For experiment [6], the target named is Pro-neuregulin-1, membrane-bound isoform (Homo sapiens) (UniProt Q02297). In words: small molecules binding neuregulin-1 protein – biochemical, small-molecule microarray, fluorescence 635/667, psychiatric disease protein project, primary screen (AID 1075).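 Also: score combines 667 nm spot fluorescence with signal to noise.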 The following applies: NRG1 binding, 635 nm fluorescence, higher = more signal.
In experiment [7] the test system is Neuregulin-1 EGF-like domain. Kind of experiment: small molecules binding NRG1 EGF domain – biochemical, small-molecule microarray, 635 nm fluorescence, primary screen (AID 1081).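 Also: binding of the protein to compounds printed on small-molecule microarray slides.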 To be noted: higher = more signal.
Experiment [8] in a line: FRG1 expression reporter modulators in myotubes – cell-based, C2C12 myotubes, firefly/Renilla luciferase, luminescence, FRG1 inhibition for FSHD, primary screen (AID 1084). The following applies: FRG1 promoter luciferase, higher = more signal, called active from +8 up or from −8 down.
Experiment [9] is described as follows: small molecules captured by biotinylated probe aFST – biochemical, small-molecule microarray, fluorescence 635/667, stem cell growth factor project, primary screen (AID 1086).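 Also: score merges 667 nm fluorescence with signal-to-noise of each printed compound spot.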 To be noted: higher = more signal.
The nature of experiment [10]: binders of probe aHhip on microarray, primary screen, stem cell growth factor project, biochemical, small-molecule microarray, fluorescence 635/667 (AID 1087).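 Also: score merges spot fluorescence at 667nm with spot signal to noise ratio.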 To be noted: higher = more signal.

Pro-neuregulin-1, membrane-bound isoform (Homo sapiens), sequence (Q02297 whole entry, looked up, the tested form may be a part, canonical isoform): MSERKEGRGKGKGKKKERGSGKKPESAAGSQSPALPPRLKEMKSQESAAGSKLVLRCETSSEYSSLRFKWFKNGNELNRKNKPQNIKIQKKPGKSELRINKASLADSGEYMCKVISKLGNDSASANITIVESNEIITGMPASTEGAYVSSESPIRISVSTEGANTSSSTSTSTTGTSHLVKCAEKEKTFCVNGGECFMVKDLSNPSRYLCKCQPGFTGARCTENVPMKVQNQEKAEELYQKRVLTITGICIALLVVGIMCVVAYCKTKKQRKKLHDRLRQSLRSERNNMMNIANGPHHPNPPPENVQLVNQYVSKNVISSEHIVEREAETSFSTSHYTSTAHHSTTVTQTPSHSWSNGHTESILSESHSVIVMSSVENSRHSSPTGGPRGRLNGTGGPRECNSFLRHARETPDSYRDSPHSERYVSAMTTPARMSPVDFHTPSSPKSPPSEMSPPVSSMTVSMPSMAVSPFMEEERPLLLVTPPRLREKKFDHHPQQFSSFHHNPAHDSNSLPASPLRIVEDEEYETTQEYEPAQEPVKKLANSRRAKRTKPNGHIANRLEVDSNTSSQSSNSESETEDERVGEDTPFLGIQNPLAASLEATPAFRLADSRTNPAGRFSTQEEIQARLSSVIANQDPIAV
Neurogenic locus notch homolog protein 2 (Homo sapiens), sequence (Q04721 whole entry, looked up, canonical isoform): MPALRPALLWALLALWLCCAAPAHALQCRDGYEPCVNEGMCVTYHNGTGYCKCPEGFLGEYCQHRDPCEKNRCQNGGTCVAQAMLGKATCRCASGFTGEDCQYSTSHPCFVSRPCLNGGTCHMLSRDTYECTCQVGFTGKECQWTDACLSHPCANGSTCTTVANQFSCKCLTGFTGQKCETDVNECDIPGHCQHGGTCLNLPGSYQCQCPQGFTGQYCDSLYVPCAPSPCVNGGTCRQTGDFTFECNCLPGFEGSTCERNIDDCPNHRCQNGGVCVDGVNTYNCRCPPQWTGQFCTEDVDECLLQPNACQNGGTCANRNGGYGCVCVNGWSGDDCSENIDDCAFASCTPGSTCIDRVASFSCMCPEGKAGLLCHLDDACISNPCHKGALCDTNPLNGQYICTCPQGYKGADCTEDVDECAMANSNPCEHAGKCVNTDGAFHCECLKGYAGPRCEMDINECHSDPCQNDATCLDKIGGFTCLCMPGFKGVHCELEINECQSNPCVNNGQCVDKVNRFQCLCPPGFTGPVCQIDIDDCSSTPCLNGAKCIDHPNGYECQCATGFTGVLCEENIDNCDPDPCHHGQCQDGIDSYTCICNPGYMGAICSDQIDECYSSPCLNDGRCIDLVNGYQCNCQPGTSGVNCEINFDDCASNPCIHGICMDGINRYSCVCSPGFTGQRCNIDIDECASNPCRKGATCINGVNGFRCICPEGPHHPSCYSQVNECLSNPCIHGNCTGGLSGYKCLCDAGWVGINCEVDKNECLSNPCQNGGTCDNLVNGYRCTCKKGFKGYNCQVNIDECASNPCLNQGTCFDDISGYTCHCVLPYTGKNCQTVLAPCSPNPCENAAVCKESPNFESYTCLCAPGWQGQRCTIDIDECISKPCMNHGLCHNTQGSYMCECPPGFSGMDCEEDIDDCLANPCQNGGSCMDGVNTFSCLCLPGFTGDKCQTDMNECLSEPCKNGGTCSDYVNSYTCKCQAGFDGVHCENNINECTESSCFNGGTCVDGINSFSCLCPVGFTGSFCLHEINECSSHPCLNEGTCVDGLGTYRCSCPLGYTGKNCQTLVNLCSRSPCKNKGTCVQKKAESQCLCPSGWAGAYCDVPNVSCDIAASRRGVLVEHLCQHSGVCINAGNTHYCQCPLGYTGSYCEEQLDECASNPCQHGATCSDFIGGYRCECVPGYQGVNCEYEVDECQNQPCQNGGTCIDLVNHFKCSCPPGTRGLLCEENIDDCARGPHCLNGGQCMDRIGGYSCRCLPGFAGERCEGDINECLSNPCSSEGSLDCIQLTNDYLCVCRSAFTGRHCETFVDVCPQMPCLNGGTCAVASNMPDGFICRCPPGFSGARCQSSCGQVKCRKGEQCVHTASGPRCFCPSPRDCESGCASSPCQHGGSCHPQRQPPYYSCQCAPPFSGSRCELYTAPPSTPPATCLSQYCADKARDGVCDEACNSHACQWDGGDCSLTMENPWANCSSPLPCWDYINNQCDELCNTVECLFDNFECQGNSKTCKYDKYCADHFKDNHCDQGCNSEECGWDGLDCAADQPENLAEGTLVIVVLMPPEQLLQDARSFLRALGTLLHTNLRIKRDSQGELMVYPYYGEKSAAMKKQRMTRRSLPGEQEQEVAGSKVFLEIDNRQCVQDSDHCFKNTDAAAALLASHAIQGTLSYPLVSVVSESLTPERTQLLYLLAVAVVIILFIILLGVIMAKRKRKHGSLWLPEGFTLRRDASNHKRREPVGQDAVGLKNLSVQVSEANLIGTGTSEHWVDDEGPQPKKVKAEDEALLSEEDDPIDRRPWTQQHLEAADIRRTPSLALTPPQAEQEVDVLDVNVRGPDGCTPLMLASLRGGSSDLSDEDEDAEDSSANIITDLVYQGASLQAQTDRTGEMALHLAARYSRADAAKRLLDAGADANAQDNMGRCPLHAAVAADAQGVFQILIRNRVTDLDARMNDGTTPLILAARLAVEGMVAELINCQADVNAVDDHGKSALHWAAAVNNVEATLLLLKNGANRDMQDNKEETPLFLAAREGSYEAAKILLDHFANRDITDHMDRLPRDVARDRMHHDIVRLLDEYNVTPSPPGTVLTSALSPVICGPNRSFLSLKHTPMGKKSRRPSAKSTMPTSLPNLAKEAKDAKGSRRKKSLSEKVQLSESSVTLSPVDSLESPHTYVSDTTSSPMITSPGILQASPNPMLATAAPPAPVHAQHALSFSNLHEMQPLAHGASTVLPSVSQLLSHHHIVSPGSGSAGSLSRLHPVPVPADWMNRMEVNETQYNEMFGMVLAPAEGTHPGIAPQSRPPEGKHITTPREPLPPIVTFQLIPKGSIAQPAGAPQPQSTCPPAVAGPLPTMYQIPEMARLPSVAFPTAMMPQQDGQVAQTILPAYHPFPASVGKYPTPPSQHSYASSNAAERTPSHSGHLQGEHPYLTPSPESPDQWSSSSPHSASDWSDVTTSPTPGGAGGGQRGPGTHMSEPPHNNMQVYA

Consider `CC(CO)N1C(=O)[C@@H]2C3C(=O)OCCC/C=C\[C@H]3OC23C=CCN(Cn2nnc4ccccc42)C(=O)[C@@H]13` (stereo not given in full), for which the composite z-score in experiment [1] was -0.185; in experiment [2], -0.469; in experiment [3] it was -0.107; in experiment [4], 0.285; in experiment [5], -0.722; in experiment [6], 1.7. Also, the composite z-score is 1.34 in experiment [7], -0.161 in experiment [9] and 0.21 in experiment [10]. In experiment [8], the z-score was -1.11 (inactive).

For `CC=CC(O)C1C=CC2C(=O)N(C)C(=O)C2N1N1CCCCC1` (stereo not given), the composite z-score in experiment [1] is -0.0771; in experiment [2] it was 0.326; in experiment [3], -0.0231; in experiment [4] it was 0.862; in experiment [5], 1.45; in experiment [6], 1.85. The composite z-score in experiment [7] was 1.26; in [9] it was 0.697; in experiment [10], -0.305. In addition, in experiment [8], the z-score is 1.89 (inactive).

Turning to `[N-]=[N+]=NCc1ccccc1C[C@@]1(C(=O)N2CCCCC2)N=C(c2ccc(OCCCO)cc2)O[C@@H]1c1ccccc1N=[N+]=[N-]`, the composite z-score in experiment [1] was 0.167; in experiment [2], 0.101; in [3], -0.204; in [4], 0.229; in experiment [5], 1.49; in [6], 1.38. Also, the composite z-score in experiment [7] came to 1.05; in [9], 0.227; in experiment [10], 0.0505. Besides, the z-score in experiment [8] is -3 (inactive).

For the molecule `O=C(O)[C@H](Cc1ccccc1)n1cc(-c2ccccn2)nn1`, the composite z-score in experiment [1] is -0.158; in [2], -0.258; in experiment [3], -0.149; in [4], 0.306; in [5], 0.377; in experiment [6], 0.286. Besides, the composite z-score in experiment [7] is 1.07; in [9], 0.321; in experiment [10], -0.0672. The z-score in experiment [8] was 1.24 (inactive).

Regarding `CCOC(=CC(=O)OC)CC(O)c1cccc(Cl)c1` (stereo not given), the composite z-score was 0.201 in [1]; 0.071 in [2]; -0.0504 in experiment [3]; -0.157 in experiment [4]; -0.124 in [5]; 1.43 in experiment [6]. Moreover, the figures for the composite z-score in experiment [7], in experiment [9] and in experiment [10] were 1.37, -0.595 and -0.303, respectively. Also, the z-score in experiment [8] is -3.65 (inactive).

In the case of `COCCOC(=O)N1C(=O)[C@@]2(c3cc(C#CC4(O)CCCCCC4)ccc31)[C@H](C(N)=O)[C@H]1C(=O)O[C@H](c3ccccc3)[C@H](c3ccccc3)N1[C@@H]2c1ccc(O)cc1`, the composite z-score in [1] was -0.353; in experiment [2], 0.516; in [3], -0.0494; in [4] it was 0.544; in experiment [5], 0.618; in [6] it was 0.446. In addition, the composite z-score in experiment [7] came to 1.28; in [9], 0.33; in experiment [10] it was 0.192. For the same molecule, the z-score in [8] was 0.116 (inactive).

Take `COC(=O)[C@H](Cc1ccccc1)N1CC(/C=C/C2CC2)=C[C@@H]1[C@@H](O)Cc1ccccc1`: the composite z-score in [1] was -0.549; in experiment [2], 0.0784; in experiment [3] it was -0.0093; in experiment [4], 1.23; in experiment [5] it was 1.38; in experiment [6], 0.947. For the same molecule, the composite z-score in experiment [7] turned out to be 1.11; in [9], 0.707; in experiment [10], 0.177. Further, the z-score in experiment [8] is -1.09 (inactive).

With `CC(C)N1CC=CC23O[C@@H]4C=CCCOC(=O)C4[C@H]2C(=O)N(CCO)[C@@H]3C1=O` (stereo not given in full), the composite z-score in [1] was 0.108; in experiment [2], 2.11; in [3], -0.177; in experiment [4] it was -0.351; in experiment [5], -0.537; in experiment [6], -0.637. For the same molecule, the composite z-score in [7] was 0.606; in experiment [9], -0.398; in [10], -0.0939. The z-score in experiment [8] is -0.286 (inactive).

`C=CC[C@@]12N=C(c3ccc(OCCCO)cc3)O[C@@H]1c1ccccc1N(CCS(=O)(=O)c1ccccc1)C2=O`: the composite z-score is -0.015 in [1]; -0.302 in experiment [2]; 0.188 in [3]; 0.0692 in [4]; 0.659 in experiment [5]; 1.22 in experiment [6]. Moreover, the values for the composite z-score in experiment [7], in [9] and in [10] were 1.32, 0.261 and -0.0391, respectively. The z-score in experiment [8] was 0.601 (inactive).

For `COc1ccc(C(O)C2C=CC3C(=O)N(c4ccccc4)C(=O)C3N2Nc2ccc(C#N)cc2)c2ccccc12` (stereo not given), the composite z-score in [1] is 0.983; in [2] it was 0.707; in experiment [3] it was 0.0785; in experiment [4], 0.337; in [5], 1.6; in [6] it was 1.96. Moreover, the composite z-score in experiment [7] worked out at 1.11; in experiment [9], 1.2; in experiment [10], 0.0515. The z-score in [8] was 0.757 (inactive).

As to `O=c1cccc(-c2cccc(Cl)c2)o1`, the composite z-score in experiment [1] is -0.118; in [2], -0.341; in experiment [3], -0.0937; in experiment [4] it was 0.299; in experiment [5], -0.0173; in [6], -0.0364. For the same molecule, the composite z-score in experiment [7] is 0.409; in [9] it was 0.433; in experiment [10] it was -0.223. Further, the z-score in experiment [8] was 2.02 (inactive).

Consider `CCCNC(=O)[C@@]1(c2ccc([N+](=O)[O-])cc2)CC(=O)N(C2CCCCC2)[C@@H]1c1ccc(CO)cc1I`, for which the composite z-score in [1] came to 0.368; in experiment [2] it was 0.983; in experiment [3], 0.091; in experiment [4], 0.599; in experiment [5], 0.96; in [6], 0.456. Also, the figures for the composite z-score in experiment [7], in experiment [9] and in experiment [10] were 1.21, 0.29 and -0.0994, respectively. Further, the z-score in [8] was -0.546 (inactive).

Regarding `COC(=O)[C@@]1(Cc2ccc(F)cc2)[C@H]2c3cc(C(=O)N4CCCC4)n(CCF)c3C[C@H]2CN1C(=O)c1ccccc1`, the composite z-score worked out at 0.999 in experiment [1]; 1.52 in [2]; 0.856 in [3]; 1.1 in experiment [4]; 1.55 in [5]; 1.65 in experiment [6]. Also, the composite z-score in experiment [7] came out at 1.29; in [9], 2.81; in [10] it was 2.09. For the same molecule, in [8], the z-score is -0.533 (inactive).

As for `O=C1O[C@@H](c2ccccc2)[C@@H](c2ccccc2)N2[C@@H](c3ccc(O)cc3)[C@]3(C(=O)Nc4ccccc43)[C@@H](C(=O)Nc3nc4ccccc4s3)[C@H]12`, the composite z-score in [1] was 0.0072; in [2], 0.155; in experiment [3] it was -0.0206; in [4], 0.43; in experiment [5] it was -0.434; in experiment [6], 1.28. Moreover, the composite z-score stood at 1.15 in experiment [7], 0.642 in [9] and 0.0373 in experiment [10]. Moreover, the z-score in [8] was -2.37 (inactive).

Regarding `COc1ccc(C#Cc2ccc3c(c2)[C@]2(C(=O)N3)[C@H](C(=O)N3CCc4cc(OC)c(OC)cc4C3)[C@H]3C(=O)O[C@H](c4ccccc4)[C@H](c4ccccc4)N3[C@@H]2c2ccc(O)cc2)cc1`, the composite z-score in experiment [1] was -0.439; in experiment [2], 0.606; in [3], -0.0583; in [4], 0.282; in [5], 0.781; in [6] it was 1.27. Besides, the composite z-score in [7] is 1.19; in [9] it was 0.295; in experiment [10], -0.12. Besides, the z-score in [8] was 1.57 (inactive).
